Measurements taken from the supplement of paper PMC4022240.
± gives the standard deviation.

Tests used:
Experiment in all cases: peptide microarray binding signal (635 nm), min-max normalized on array (fraction of array maximum); higher = stronger binding
Details in all cases: peptide region: H3 5-17
[1] = target: T1, HaloTag-ATRX ADD domain (163-292)
T1 chain: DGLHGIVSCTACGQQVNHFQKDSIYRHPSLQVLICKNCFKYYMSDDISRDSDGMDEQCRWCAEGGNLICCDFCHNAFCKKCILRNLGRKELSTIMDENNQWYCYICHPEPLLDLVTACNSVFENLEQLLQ
Method in brief: (§1)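 Two probe formats were used for 1 h at 4°C: biotin-labelled HaloTag reader fusions (10 nM to 1 μM) with streptavidin-Alexa Fluor 647, and rabbit histone antibodies (1:10,000 to 1:2,000) with anti-rabbit Alexa 647. Both were applied to nitrocellulose arrays of histone 13-mer peptide–cellulose conjugates printed in triplicate with a Cy3 tracer and blocked overnight at 4°C. Signal was read at 635 nm and misprints at 532 nm on an Axon GenePix 4000B. Binding signal is expressed as the triplicate-spot mean intensity, min-max scaled for each library.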

[2] = target: HaloTag-ING2 PHD (mouse Ing2 200-280)
Method in brief: as §1

[3] = target: anti-H3K4me3 antibody ab8580
Method in brief: as §1

[4] = target: anti-H3K9me3 antibody ab8898
Method in brief: as §1

[5] = peptide modifications: H3K14me1, binder concentration: 1:2,000 dilution
[6] = peptide modifications: H3K14me1, binder concentration: 1:10,000 dilution
[7] = peptide modifications: H3R8cit H3K9ac, binder concentration: 1:2,000 dilution
[8] = peptide modifications: H3R8cit H3K9ac, binder concentration: 1:10,000 dilution
[9] = peptide modifications: H3K14ac, binder concentration: 1:2,000 dilution
[10] = peptide modifications: H3K14ac, binder concentration: 1:10,000 dilution
[11] = peptide modifications: H3R8me1 H3K9ac, binder concentration: 1:2,000 dilution
[12] = peptide modifications: H3R8me1 H3K9ac, binder concentration: 1:10,000 dilution
[13] = peptide modifications: H3R8cit H3K9me2, binder concentration: 1:2,000 dilution
[14] = peptide modifications: H3R8cit H3K9me2, binder concentration: 1:10,000 dilution
[15] = peptide modifications: H3R8cit, binder concentration: 1:2,000 dilution
[16] = peptide modifications: H3R8cit, binder concentration: 1:10,000 dilution
[17] = peptide modifications: H3R8me1 H3K9me2, binder concentration: 1:2,000 dilution
[18] = peptide modifications: H3R8me1 H3K9me2, binder concentration: 1:10,000 dilution
[19] = peptide modifications: H3K14me3, binder concentration: 1:2,000 dilution
[20] = peptide modifications: H3K14me3, binder concentration: 1:10,000 dilution
[21] = peptide modifications: H3R8me1 H3K9me1, binder concentration: 1:2,000 dilution
[22] = peptide modifications: H3R8me1 H3K9me1, binder concentration: 1:10,000 dilution
[23] = peptide modifications: H3K14me2, binder concentration: 1:2,000 dilution
[24] = peptide modifications: H3K14me2, binder concentration: 1:10,000 dilution

B1: H3 5-17 Q T A R K S T G G Kme A P R (peptide)
chain: QTARKSTGGKAPR
- peptide microarray binding signal ([1]; peptide modifications: H3K14me1, binder concentration: 50 nM): 0.0197 ± 0.00048
- peptide microarray binding signal ([1]; peptide modifications: H3K14me1, binder concentration: 500 nM): 0.047 ± 0.0024
- peptide microarray binding signal ([2]; peptide modifications: H3K14me1, binder concentration: 10 nM): 0.0957 ± 0.02
- peptide microarray binding signal ([2]; peptide modifications: H3K14me1, binder concentration: 100 nM): 0.0987 ± 0.016
- peptide microarray binding signal [3, 5]: 0.0306 ± 0.0089
- peptide microarray binding signal [3, 6]: 0.0289 ± 0.0032
- peptide microarray binding signal [4, 5]: 0.0125 ± 0.0013
- peptide microarray binding signal [4, 6]: 0.0104 ± 0.0012

B2: H3 5-17 Q T A Rcit Kac S T G G K A P R (peptide)
chain: QTARKSTGGKAPR
- peptide microarray binding signal ([1]; peptide modifications: H3R8cit H3K9ac, binder concentration: 50 nM): 0.0106 ± 0.00074
- peptide microarray binding signal ([1]; peptide modifications: H3R8cit H3K9ac, binder concentration: 500 nM): 0.0249 ± 0.0053
- peptide microarray binding signal ([2]; peptide modifications: H3R8cit H3K9ac, binder concentration: 10 nM): 0.0426 ± 0.0074
- peptide microarray binding signal ([2]; peptide modifications: H3R8cit H3K9ac, binder concentration: 100 nM): 0.0673 ± 0.0053
- peptide microarray binding signal [3, 7]: 0.0133 ± 0.0056
- peptide microarray binding signal [3, 8]: 0.0146 ± 0.0065
- peptide microarray binding signal [4, 7]: 0.0143 ± 0.0052
- peptide microarray binding signal [4, 8]: 0.0112 ± 0.00045

B3: H3 5-17 Q T A R K S T G G Kac A P R (peptide)
chain: QTARKSTGGKAPR
- peptide microarray binding signal ([1]; peptide modifications: H3K14ac, binder concentration: 50 nM): 0.01348 ± 6.3e-05
- peptide microarray binding signal ([1]; peptide modifications: H3K14ac, binder concentration: 500 nM): 0.0307 ± 0.0021
- peptide microarray binding signal ([2]; peptide modifications: H3K14ac, binder concentration: 10 nM): 0.0491 ± 0.007
- peptide microarray binding signal ([2]; peptide modifications: H3K14ac, binder concentration: 100 nM): 0.0789 ± 0.0089
- peptide microarray binding signal [3, 9]: 0.0163 ± 0.0012
- peptide microarray binding signal [3, 10]: 0.0226 ± 0.0018
- peptide microarray binding signal [4, 9]: 0.0103 ± 0.00042
- peptide microarray binding signal [4, 10]: 0.00657 ± 0.0006

B4: H3 5-17 Q T A Rme Kac S T G G K A P R (peptide)
chain: QTARKSTGGKAPR
- peptide microarray binding signal ([1]; peptide modifications: H3R8me1 H3K9ac, binder concentration: 50 nM): 0.0137 ± 0.00035
- peptide microarray binding signal ([1]; peptide modifications: H3R8me1 H3K9ac, binder concentration: 500 nM): 0.0307 ± 0.0019
- peptide microarray binding signal ([2]; peptide modifications: H3R8me1 H3K9ac, binder concentration: 10 nM): 0.0479 ± 0.004
- peptide microarray binding signal ([2]; peptide modifications: H3R8me1 H3K9ac, binder concentration: 100 nM): 0.0783 ± 0.0015
- peptide microarray binding signal [3, 11]: 0.0231 ± 0.0043
- peptide microarray binding signal [3, 12]: 0.0272 ± 0.0053
- peptide microarray binding signal [4, 11]: 0.0277 ± 0.0029
- peptide microarray binding signal [4, 12]: 0.0205 ± 0.00081

B5: H3 5-17 Q T A Rcit Kme2 S T G G K A P R (peptide)
chain: QTARKSTGGKAPR
- peptide microarray binding signal ([1]; peptide modifications: H3R8cit H3K9me2, binder concentration: 50 nM): 0.0094 ± 0.00026
- peptide microarray binding signal ([1]; peptide modifications: H3R8cit H3K9me2, binder concentration: 500 nM): 0.0211 ± 0.0019
- peptide microarray binding signal ([2]; peptide modifications: H3R8cit H3K9me2, binder concentration: 10 nM): 0.0388 ± 0.00083
- peptide microarray binding signal ([2]; peptide modifications: H3R8cit H3K9me2, binder concentration: 100 nM): 0.0648 ± 0.0026
- peptide microarray binding signal [3, 13]: 0.016 ± 0.0013
- peptide microarray binding signal [3, 14]: 0.0193 ± 0.00081
- peptide microarray binding signal [4, 13]: 0.271 ± 0.036
- peptide microarray binding signal [4, 14]: 0.197 ± 0.037

B6: H3 5-17 Q T A Rcit K S T G G K A P R (peptide)
chain: QTARKSTGGKAPR
- peptide microarray binding signal ([1]; peptide modifications: H3R8cit, binder concentration: 50 nM): 0.0063 ± 0.00069
- peptide microarray binding signal ([1]; peptide modifications: H3R8cit, binder concentration: 500 nM): 0.00719 ± 0.0018
- peptide microarray binding signal ([2]; peptide modifications: H3R8cit, binder concentration: 10 nM): 0.0115 ± 0.0029
- peptide microarray binding signal ([2]; peptide modifications: H3R8cit, binder concentration: 100 nM): 0.00574 ± 0.00039
- peptide microarray binding signal [3, 15]: 0.00504 ± 0.0019
- peptide microarray binding signal [3, 16]: 0.0142 ± 0.0043
- peptide microarray binding signal [4, 15]: 0.00642 ± 0.0027
- peptide microarray binding signal [4, 16]: 0.00588 ± 0.00093

B7: H3 5-17 Q T A Rme Kme2 S T G G K A P R (peptide)
chain: QTARKSTGGKAPR
- peptide microarray binding signal ([1]; peptide modifications: H3R8me1 H3K9me2, binder concentration: 50 nM): 0.00934 ± 0.00073
- peptide microarray binding signal ([1]; peptide modifications: H3R8me1 H3K9me2, binder concentration: 500 nM): 0.0296 ± 0.00077
- peptide microarray binding signal ([2]; peptide modifications: H3R8me1 H3K9me2, binder concentration: 10 nM): 0.0501 ± 0.013
- peptide microarray binding signal ([2]; peptide modifications: H3R8me1 H3K9me2, binder concentration: 100 nM): 0.0426 ± 0.0023
- peptide microarray binding signal [3, 17]: 0.0281 ± 0.0026
- peptide microarray binding signal [3, 18]: 0.0231 ± 0.00029
- peptide microarray binding signal [4, 17]: 0.175 ± 0.029
- peptide microarray binding signal [4, 18]: 0.0879 ± 0.0073

B8: H3 5-17 Q T A R K S T G G Kme3 A P R (peptide)
chain: QTARKSTGGKAPR
- peptide microarray binding signal ([1]; peptide modifications: H3K14me3, binder concentration: 50 nM): 0.00931 ± 0.00042
- peptide microarray binding signal ([1]; peptide modifications: H3K14me3, binder concentration: 500 nM): 0.0186 ± 0.0016
- peptide microarray binding signal ([2]; peptide modifications: H3K14me3, binder concentration: 10 nM): 0.0256 ± 0.00028
- peptide microarray binding signal ([2]; peptide modifications: H3K14me3, binder concentration: 100 nM): 0.0377 ± 0.0028
- peptide microarray binding signal [3, 19]: 0.0987 ± 0.029
- peptide microarray binding signal [3, 20]: 0.0663 ± 0.0053
- peptide microarray binding signal [4, 19]: 0.0574 ± 0.00077
- peptide microarray binding signal [4, 20]: 0.0328 ± 0.0018

B9: H3 5-17 Q T A Rme Kme S T G G K A P R (peptide)
chain: QTARKSTGGKAPR
- peptide microarray binding signal ([1]; peptide modifications: H3R8me1 H3K9me1, binder concentration: 50 nM): 0.01 ± 0.0016
- peptide microarray binding signal ([1]; peptide modifications: H3R8me1 H3K9me1, binder concentration: 500 nM): 0.0241 ± 0.0051
- peptide microarray binding signal ([2]; peptide modifications: H3R8me1 H3K9me1, binder concentration: 10 nM): 0.0382 ± 0.016
- peptide microarray binding signal ([2]; peptide modifications: H3R8me1 H3K9me1, binder concentration: 100 nM): 0.0483 ± 0.0026
- peptide microarray binding signal [3, 21]: 0.0217 ± 0.00038
- peptide microarray binding signal [3, 22]: 0.0201 ± 0.0019
- peptide microarray binding signal [4, 21]: 0.034 ± 0.009
- peptide microarray binding signal [4, 22]: 0.0236 ± 0.0018

B10: H3 5-17 Q T A R K S T G G Kme2 A P R (peptide)
chain: QTARKSTGGKAPR
- peptide microarray binding signal ([1]; peptide modifications: H3K14me2, binder concentration: 50 nM): 0.00956 ± 0.00084
- peptide microarray binding signal ([1]; peptide modifications: H3K14me2, binder concentration: 500 nM): 0.0335 ± 0.0014
- peptide microarray binding signal ([2]; peptide modifications: H3K14me2, binder concentration: 10 nM): 0.0584 ± 0.011
- peptide microarray binding signal ([2]; peptide modifications: H3K14me2, binder concentration: 100 nM): 0.077 ± 0.0071
- peptide microarray binding signal [3, 23]: 0.044 ± 0.004
- peptide microarray binding signal [3, 24]: 0.0224 ± 0.0035
- peptide microarray binding signal [4, 23]: 0.0137 ± 0.00078
- peptide microarray binding signal [4, 24]: 0.00715 ± 0.00071
